# In PubChem BioAssay (NCATS):
# Inconclusive results are not listed. A call without a number means that no potency is given here. Activity calls are given as the source filed them. Unless noted, calls follow the shape of the dose curve; as a rule, active = well fitted inhibition curve with a large enough effect; inconclusive = small, poorly fitted or top-dose-only effect; inactive = flat fitted curve, though single readings scatter.
# How the values were obtained:
# [1] = S16 Schwann cell PMP22 intronic element beta-lactamase assay (AID 624044; calls by dose curve; also: nearly all actives have a fitted effect of over 15% in size); conditions: S16 rat Schwann cells, PMP22 element beta-lactamase FRET, 24 h; ratio activity, negative = inhibition: at 38.3 µM (top of the series) unless noted
# Outline: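 Rat S16 Schwann cells with beta-Lac driven by a PMP22 intronic element, compound-treated 24 h at 37 °C. LiveBLAzer FRET B/G read: 460 nm normalized to potassium clavulanate vs DMSO; 535 nm FRET as viability; concentration-effect curves classified.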
# [2] = tested on: 3D7; experiment: qHTS profiling for inhibitors of Plasmodium falciparum proliferation (AID 504749); also: nearly all actives have a fitted effect of over 60% in size; also: potency is read from the fitted curve at half-maximal effect; conditions: P. falciparum in erythrocytes, SYBR Green DNA, 72 h; series mostly up to 28.7 µM
# Outline: (§1)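 P. falciparum-infected erythrocytes (0.3% parasitemia, 2.5% hematocrit final) were exposed to compounds for 72 h at 37 C in 5% CO2, then lysed with SYBR Green buffer overnight at room temperature; parasite DNA fluorescence was normalized to artemisinin and DMSO controls.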
# [3] = tested on: ATS95; experiment: as above; conditions: P. falciparum in erythrocytes, SYBR Green DNA, 72 h; series mostly up to 28.7 µM
# Outline: as §1
# [4] = tested on: CP185; experiment: as above; conditions: P. falciparum in erythrocytes, SYBR Green DNA, 72 h; series mostly up to 28.7 µM
# Outline: as §1
# [5] = tested on: CP201; experiment: as above; conditions: P. falciparum in erythrocytes, SYBR Green DNA, 72 h; series mostly up to 28.7 µM
# Outline: as §1
# [6] = tested on: CP211; experiment: as above; conditions: P. falciparum in erythrocytes, SYBR Green DNA, 72 h; series mostly up to 28.7 µM
# Outline: as §1
# [7] = tested on: CP238; experiment: as above; conditions: P. falciparum in erythrocytes, SYBR Green DNA, 72 h; series mostly up to 28.7 µM
# Outline: as §1
# [8] = tested on: CP252; experiment: as above; conditions: P. falciparum in erythrocytes, SYBR Green DNA, 72 h; series mostly up to 12.8 µM
# Outline: as §1
# [9] = tested on: CP256; experiment: as above; conditions: P. falciparum in erythrocytes, SYBR Green DNA, 72 h; series mostly up to 28.7 µM
# Outline: as §1
# [10] = tested on: CP266; experiment: as above; conditions: P. falciparum in erythrocytes, SYBR Green DNA, 72 h; series mostly up to 12.8 µM
# Outline: as §1
# [11] = tested on: CP269; experiment: as above; conditions: P. falciparum in erythrocytes, SYBR Green DNA, 72 h; series mostly up to 28.7 µM
# Outline: as §1
# [12] = tested on: CP286; experiment: as above; conditions: P. falciparum in erythrocytes, SYBR Green DNA, 72 h; series mostly up to 28.7 µM
# Outline: as §1
# [13] = tested on: CP305; experiment: as above; conditions: P. falciparum in erythrocytes, SYBR Green DNA, 72 h; series mostly up to 28.7 µM
# Outline: as §1
# [14] = tested on: CP315; experiment: as above; conditions: P. falciparum in erythrocytes, SYBR Green DNA, 72 h; series mostly up to 28.7 µM
# Outline: as §1
# [15] = tested on: CP329; experiment: as above; conditions: P. falciparum in erythrocytes, SYBR Green DNA, 72 h; series mostly up to 28.7 µM
# Outline: as §1
# [16] = tested on: DIV30; experiment: as above; conditions: P. falciparum in erythrocytes, SYBR Green DNA, 72 h; series mostly up to 28.7 µM
# Outline: as §1
# [17] = tested on: ECU; experiment: as above; conditions: P. falciparum in erythrocytes, SYBR Green DNA, 72 h; series mostly up to 28.7 µM
# Outline: as §1
# [18] = tested on: GB4; experiment: as above; conditions: P. falciparum in erythrocytes, SYBR Green DNA, 72 h; series mostly up to 28.7 µM
# Outline: as §1
# [19] = tested on: HB3; experiment: as above; conditions: P. falciparum in erythrocytes, SYBR Green DNA, 72 h; series mostly up to 28.7 µM
# Outline: as §1
# [20] = tested on: P94_40; experiment: as above; conditions: P. falciparum in erythrocytes, SYBR Green DNA, 72 h; series mostly up to 28.7 µM
# Outline: as §1
structure (smiles),measurement,setting,value
C#CCN(C)[C@@H](C)Cc1ccccc1,Potency,[1],inactive
same,Potency,[2],inactive
same,Potency,[3],inactive
same,Potency,[4],inactive
same,Potency,[5],inactive
same,Potency,[6],inactive
same,Potency,[7],inactive
same,Potency,[8],inactive
same,Potency,[9],inactive
same,Potency,[10],inactive
same,Potency,[11],inactive
same,Potency,[12],inactive
same,Potency,[13],inactive
same,Potency,[14],inactive
same,Potency,[15],inactive
same,Potency,[16],inactive
same,Potency,[17],inactive
same,Potency,[18],inactive
same,Potency,[19],inactive
same,Potency,[20],inactive
COc1ccc2c(c1OC)CN1CCc3cc4c(cc3[C@H]1C2)OCO4,Potency,[1],inactive
same,Potency,[3],2.51 µM (active)
same,Potency,[4],2.51 µM (active)
same,Potency,[6],2.03 µM (active)
same,Potency,[7],3.55 µM (active)
same,Potency,[9],3.16 µM (active)
same,Potency,[11],2.03 µM (active)
same,Potency,[13],2.28 µM (active)
same,Potency,[14],3.61 µM (active)
same,Potency,[15],1.61 µM (active)
same,Potency,[16],2.56 µM (active)
same,Potency,[18],2.03 µM (active)
same,Potency,[20],2.51 µM (active)
C[C@H](N)[C@@H](O)c1ccccc1,Potency,[1],inactive
same,Potency,[2],inactive
same,Potency,[3],inactive
same,Potency,[4],inactive
same,Potency,[5],inactive
same,Potency,[6],inactive
same,Potency,[7],inactive
same,Potency,[8],inactive
same,Potency,[9],inactive
same,Potency,[10],inactive
same,Potency,[11],inactive
same,Potency,[12],inactive
same,Potency,[13],inactive
same,Potency,[14],inactive
same,Potency,[15],inactive
same,Potency,[16],inactive
same,Potency,[17],inactive
same,Potency,[18],inactive
same,Potency,[19],inactive
same,Potency,[20],inactive
CC(C)c1c(CN(C)[C@@H](C)Cc2ccccc2)n(C)n(-c2ccccc2)c1=O,"ratio activity, negative = inhibition",[1],-8.16% [at 17.1 µM] (active)
same,Potency,[2],inactive
same,Potency,[3],inactive
same,Potency,[4],inactive
same,Potency,[5],inactive
same,Potency,[6],inactive
same,Potency,[7],inactive
same,Potency,[8],inactive
same,Potency,[9],inactive
same,Potency,[10],inactive
same,Potency,[11],inactive
same,Potency,[12],inactive
same,Potency,[13],inactive
same,Potency,[14],inactive
same,Potency,[15],inactive
same,Potency,[16],inactive
same,Potency,[17],inactive
same,Potency,[18],inactive
same,Potency,[19],inactive
same,Potency,[20],inactive
N[C@H]1C[C@H]1c1ccccc1,Potency,[1],inactive
same,Potency,[2],inactive
same,Potency,[3],inactive
same,Potency,[4],inactive
same,Potency,[5],inactive
same,Potency,[6],inactive
same,Potency,[7],inactive
same,Potency,[8],inactive
same,Potency,[9],inactive
same,Potency,[10],inactive
same,Potency,[11],inactive
same,Potency,[12],inactive
same,Potency,[13],inactive
same,Potency,[14],inactive
same,Potency,[15],inactive
same,Potency,[16],inactive
same,Potency,[17],inactive
same,Potency,[18],inactive
same,Potency,[19],inactive
same,Potency,[20],inactive
CC(=O)OCC(=O)[C@@H]1CC[C@H]2[C@H]3CC[C@H]4C[C@@H](O)CC[C@]4(C)[C@@H]3C(=O)C[C@@]12C,Potency,[1],inactive
same,Potency,[2],inactive
same,Potency,[3],inactive
same,Potency,[4],inactive
same,Potency,[5],inactive
same,Potency,[6],inactive
same,Potency,[7],inactive
same,Potency,[8],inactive
same,Potency,[9],inactive
same,Potency,[10],inactive
same,Potency,[11],inactive
same,Potency,[12],inactive
same,Potency,[13],inactive
same,Potency,[14],inactive
same,Potency,[15],inactive
same,Potency,[16],inactive
same,Potency,[17],inactive
same,Potency,[18],inactive
same,Potency,[19],inactive
same,Potency,[20],inactive
CC[C@]1(c2cccc(O)c2)CCCCN(C)C1,Potency,[1],inactive
same,Potency,[2],inactive
same,Potency,[5],inactive
same,Potency,[8],inactive
same,Potency,[9],inactive
same,Potency,[10],inactive
same,Potency,[12],inactive
same,Potency,[14],inactive
same,Potency,[17],inactive
same,Potency,[18],4.55 µM (active)
same,Potency,[19],inactive
C[N+]1([O-])[C@@H]2CC[C@H]1CC(OC(=O)[C@@H](CO)c1ccccc1)C2 (some centres not stated),Potency,[1],inactive
same,Potency,[2],inactive
same,Potency,[3],inactive
same,Potency,[4],inactive
same,Potency,[6],inactive
same,Potency,[7],inactive
same,Potency,[8],inactive
same,Potency,[9],inactive
same,Potency,[10],inactive
same,Potency,[11],inactive
same,Potency,[12],inactive
same,Potency,[13],inactive
same,Potency,[14],inactive
same,Potency,[15],inactive
same,Potency,[16],inactive
same,Potency,[17],inactive
same,Potency,[18],inactive
same,Potency,[19],inactive
same,Potency,[20],inactive
NCC[C@H](O)C(=O)N[C@H]1C[C@@H](N)[C@@H](O[C@H]2O[C@@H](CN)[C@@H](O)[C@@H](O)[C@@H]2N)[C@@H](O[C@H]2O[C@@H](CO)[C@@H](O)[C@@H]2O)[C@@H]1O,Potency,[1],inactive
same,Potency,[2],inactive
same,Potency,[3],inactive
same,Potency,[4],inactive
same,Potency,[5],inactive
same,Potency,[6],inactive
same,Potency,[7],inactive
same,Potency,[8],inactive
same,Potency,[9],inactive
same,Potency,[10],inactive
same,Potency,[11],inactive
same,Potency,[12],inactive
same,Potency,[13],inactive
same,Potency,[14],inactive
same,Potency,[15],inactive
same,Potency,[16],inactive
same,Potency,[17],inactive
same,Potency,[18],inactive
same,Potency,[19],inactive
same,Potency,[20],inactive
Clc1ccc([C@@H](OCCN2CCCCC2)c2ccccc2)cc1,Potency,[1],inactive
same,Potency,[2],inactive
same,Potency,[4],inactive
same,Potency,[5],inactive
same,Potency,[6],inactive
same,Potency,[7],inactive
same,Potency,[8],inactive
same,Potency,[9],inactive
same,Potency,[10],inactive
same,Potency,[12],3.55 µM (active)
same,Potency,[14],inactive
same,Potency,[15],inactive
same,Potency,[18],5.73 µM (active)
same,Potency,[19],7.94 µM (active)
same,Potency,[20],3.55 µM (active)
CC(C)N(CC[C@@](C(N)=O)(c1ccccc1)c1ccccn1)C(C)C,Potency,[1],inactive
same,Potency,[2],inactive
same,Potency,[3],inactive
same,Potency,[4],inactive
same,Potency,[5],inactive
same,Potency,[6],inactive
same,Potency,[7],inactive
same,Potency,[8],inactive
same,Potency,[9],inactive
same,Potency,[10],inactive
same,Potency,[11],inactive
same,Potency,[12],inactive
same,Potency,[13],inactive
same,Potency,[14],inactive
same,Potency,[15],inactive
same,Potency,[16],inactive
same,Potency,[17],inactive
same,Potency,[19],inactive
same,Potency,[20],inactive
CN[C@@H](C)[C@H]1CC[C@@H](N)[C@@H](O[C@@H]2[C@@H](O)[C@@H](O[C@H]3OC[C@@](C)(O)[C@@H](NC)[C@@H]3O)[C@H](N)C[C@@H]2N)O1 (tested in a mixture with another compound),Potency,[1],inactive
same,Potency,[2],inactive
same,Potency,[3],inactive
same,Potency,[4],inactive
same,Potency,[5],inactive
same,Potency,[6],inactive
same,Potency,[7],inactive
same,Potency,[8],inactive
same,Potency,[9],inactive
same,Potency,[10],inactive
same,Potency,[11],inactive
same,Potency,[12],inactive
same,Potency,[13],inactive
same,Potency,[14],inactive
same,Potency,[15],inactive
same,Potency,[16],inactive
same,Potency,[17],inactive
same,Potency,[18],inactive
same,Potency,[19],inactive
same,Potency,[20],inactive
